Many of the other results were omitted from the sample, so hits are more common in it than they were.
KDM5B inh = blocks human KDM5B histone demethylase activity; KDM5B demethylase, FDH-coupled NADH fluorescence (FDH is formaldehyde dehydrogenase); Potency, µM (doses to about 57.7 µM), hits mostly inhibitors; 2.6% of 220,000 active; active = well fitted inhibition curve with a large enough effect; note: 0% is about no effect; nearly all actives have a fitted effect of over 70% in size
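Inhibition is measured as reduced NADH fluorescence generation from FDH coupling to formaldehyde release. Truncated KDM5BΔAP at 200 nM final acts on H3K4me3 peptide (12.5 µM in substrate mix) in pH 7.5 HEPES buffer with Tween-20, 30 min, room temperature.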
Numbers without * were called inactive; i = inactive; ! = not active in a repeat. Potency is the fitted concentration of half-maximal effect.

SMILES	KDM5B inh
Cc1ccc2c(COC(=O)CCCN=C3NS(=O)(=O)c4ccccc43)cc(=O)oc2c1C	i
CN(Cc1ccccc1F)S(=O)(=O)c1cn(C)c(=O)n(C)c1=O	i
CC(NC(=O)c1ccc2c(c1)OCO2)c1cccc(C(F)(F)F)c1 (stereo not drawn)	i
Cc1cc(C)cc(NC(=O)C2CC(=O)n3c(nc4ccccc43)N2)c1 (stereo not drawn)	i
COCCOc1ccnc(-c2noc([C@@H]3CCCN3Cc3ccccc3)n2)c1	i
Cc1cc(C(=O)N2CCN(S(=O)(=O)c3ccc(F)cc3F)CC2)c(C)n1Cc1ccco1	i
COc1cccc(CN2CCCOCCNC(=O)[C@@H]3CCCC[C@@H]32)c1OC	i
O=C(CN1CCN(Cc2nc3ccccc3o2)CC1)NC1CC1	i
CCNC(=O)NC(=O)CN(CC)CC(C)C(=O)OC (stereo not drawn)	i
COc1ccc(-c2nc3c(c(=O)[nH]2)CCN(C(=O)Cc2c[nH]c4ccccc24)C3)cc1	i
CC(C)CCNc1nc(-c2ccc([N+](=O)[O-])cc2)c(C(=O)Nc2ccccc2)s1	i
O=C(CC1(C(=O)O)CCCCCC1)Nc1ccccc1NS(=O)(=O)c1ccc(F)cc1	i
O=C(NCc1nc(-c2ccc(F)cc2)no1)C1CC(=O)N(Cc2ccccn2)C1 (stereo not drawn)	i
CC1(C)CC(=O)c2cc(C#N)c(SCc3ccccc3Cl)nc2C1	i
CN1CCN(C(=O)c2ccc(N3CC4CC(C3)[C@H]3CCCC(=O)N3C4)nc2)CC1 (stereo partly drawn)	i
CSc1ncc(C(=O)NCc2cccc(C)c2)c(-c2ccccc2)n1	i
COc1ccccc1CNC(=O)c1cc2c(N(C)Cc3ccccc3)nc(C)cn2n1	14.1µM*
CCc1ccc(-c2noc(Cn3cnc4c(nnn4Cc4ccccc4)c3=O)n2)cc1	i
O=C(CSc1nnnn1C1CC1)Nc1ccc(N2CCN(Cc3ccccc3)CC2)cc1	i
Cc1ccc(C(=O)OCc2nc3ccccc3o2)cc1	i
O=C1NC[C@@H](CCC(=O)N2CCN(c3ccccc3)CC2)N2C[C@@H](NCc3ccccc3)C[C@@H]12	i
FC(F)(F)c1ccc(CN2CCCC3(CC(Cc4ccccc4)=NO3)C2)cc1 (stereo not drawn)	i
COc1ccc(-c2[nH]nc3ncc(-c4ccccc4O)nc23)c(C)c1	i
O=C(NCc1cccnc1)[C@@H]1C[C@@H](c2ccc(F)cc2)N(CCOc2ccccc2)C1	i
COCc1nnc2n1CCC(NC(=O)Cc1c[nH]c3ccccc13)CC2 (stereo not drawn)	i
SMILES	KDM5B inh
O=C(C[C@@H]1CCNC[C@@H]1Cc1cc(-c2ccc(F)cc2)on1)N1CCC(Cc2ccccc2)CC1	i
O=C(NC1CCCCCC1)c1[nH]c2ccccc2c1Cl	i
COCCn1c(=O)[nH]c2cccnc21	i
Cn1cc(-c2cnc3[nH]cc(CC(=O)Nc4cccc(F)c4)c3c2)cn1	28.2µM*
O=[S+]1([O-])NC2(CCN(Cc3ccoc3)CC2)COc2ccccc21	i
CCCC(C(=O)NCc1ccc(OC)cc1)c1ccccc1 (stereo not drawn)	i
COCCC(=O)N[C@@H]1CN(Cc2ccccc2)C[C@H]1CN(C)C	i
Cc1cc2c(-c3ccc(S(C)(=O)=O)cc3)nc(-c3c(C)noc3C)cc2[nH]1	35.5µM*
C#CCN(CC(=O)C(C)(C)C)C(C)(C)C	i
Cc1nc(CNC(=O)c2ccccc2C)cs1	i
COc1ccccc1N1CCN(CC[C@H]2CN(C(=O)Nc3ccccc3)CC[C@H]2CC(=O)O)CC1	i
Cc1c(N(Cc2ccccc2F)S(C)(=O)=O)c(=O)n(-c2ccccc2)n1C	i
COc1ccc(CNC(=O)COc2ccc(-c3nnc4n3CCCC4)cc2)cc1	i
CCCC(C)NC(=O)c1cccc2c(C)c(C)[nH]c12 (stereo not drawn)	i
CC(C)CNC(=O)C1Cn2cccc2C(=O)N1Cc1cccnc1 (stereo not drawn)	i
CC(C)c1noc([C@@H]2C[C@@H](O)CN2Cc2cc3ccccc3o2)n1	39.8µM*
Cn1c(CCNC(=O)c2ccccc2F)nnc1SCC(=O)N1CCc2ccccc21	i
COc1cccc(C(=O)N2CCCN(c3nc4ncccc4o3)CC2)c1	i
Cc1ccoc1-c1nc2ccncc2[nH]1	31.6µM*!
CCOCCC(=O)N1CCC2(CC1)CC(c1ccccc1)C(=O)N2C (stereo not drawn)	i
O=C(CSc1nnc(-c2c[nH]c3ccccc23)o1)N1CCNC1=O	i
Cn1ccc2c(C(=O)NCCC(N)=O)nc(-c3ccccc3)cc21	31.6µM*
CC1(C(=O)NCc2cnccn2)CCc2cnc(Nc3ccccc3)nc21 (stereo not drawn)	i
CC1(C(=O)NCc2ccco2)CN(Cc2ccccc2)Cc2ccc(N3CCOCC3)nc21 (stereo not drawn)	15.8µM*
c1ccc2c(c1)CCN2CC1CCNCC1	i
SMILES	KDM5B inh
O=C1c2cc(N3CCOCC3)nc(-c3ccc(CO)cc3)c2CN1Cc1ccccc1	i
CCn1cc(-c2ccc(Cl)cc2)cc1C(=O)NCCOC	i
COc1ccc(CCC(=O)N[C@@H]2CN(c3ncccn3)C[C@H]2CO)cc1	22.4µM*
CCCCn1c(N)c(N(Cc2ccco2)C(=O)Cn2c(CC)nc3ccccc32)c(=O)[nH]c1=O	i
COc1ccc(-c2ccc3nnc(CNC(=O)COc4ccc(F)cc4)n3n2)cc1	28.2µM*
Cc1cc(F)ccc1NC(=O)CN1C(=O)NC2(CCC(C(C)(C)C)CC2)C1=O (stereo not drawn)	i
Fc1ccc(CSc2ccc3ccccc3n2)cc1	i
CN(C)C(=O)CCC[C@@H]1[C@H]2CCCN3CCC[C@@H](CN1C)[C@@H]23	i
O=C(Nc1ccc(C2(C(=O)N3CCN(c4ccccn4)CC3)CCC2)cc1)C1CC1	17.8µM*
COCCOc1ncccc1-c1noc([C@@H]2CCCN2Cc2ncc[nH]2)n1	i
O=C(C1CCCC1)N1CCC2(C1)C(=O)N(CCc1ccccc1)c1ccccc12 (stereo not drawn)	i
Cc1cc(C)c2oc(C(=O)Nc3cccnc3)cc(=O)c2c1	i
COC[C@@H]1CN(C(=O)COc2ccccc2)C[C@H]1C(N)=O	i
CCONC(=O)C(C)Oc1cccc(C#N)c1 (stereo not drawn)	i
COc1cccc(CN2CCCC3(COc4ccccc4C(=O)N3)C2)c1 (stereo not drawn)	35.5µM*
O=S(=O)(NCC1Cn2cccc2CN1Cc1cccnc1)c1ccc(F)cc1 (stereo not drawn)	28.2µM*
O=C1N(Cc2ccccn2)C[C@H]2CN(Cc3ccc(C(F)(F)F)cc3)CCN12	i
CC1(C(=O)NCc2cccc(Cl)c2)CCc2cnc(N3CCOCC3)nc21 (stereo not drawn)	35.5µM*
O=C(NC1CCC1)C1CCCN(C2CCN(C3Cc4ccccc4C3)CC2)C1 (stereo not drawn)	i
COc1ccccc1-c1[nH]nc2ncc(-c3ccccc3F)nc12	35.5µM*
c1ccc(CN2CC[C@H](c3nc4ncccc4[nH]3)C2)cc1	i
COc1cccc(NC(=O)Nc2cccc(-c3ccc(N4CCOCC4)nn3)c2)c1	i
CCn1ccc(C(=O)N2CCCCCCNC(=O)CC2)n1	i
Cc1cccc2[nH]c(COCC(=O)N3CCc4c(nc[nH]c4=O)C3)nc12	i
Cc1ccc(Oc2ccccc2NC(=O)Cc2nn(C)c(=O)c3ccccc23)cc1	i
O=C(Cn1nc(-c2ccccc2)ccc1=O)NCc1ccc(F)cc1Cl	i
